Assay results reported in PubChem BioAssay AID2314 (National Center for Advancing Translational Sciences (NCATS), 2010).
Hit rate of the full screen: of about 300,000 compounds, about 37,000 (12%) were called active. For the sample, actives were picked, then their nearest neighbours and some compounds at random. Unmarked numbers belong to inactive results. Cut-off read from the data, not from the text of the source: active = max response mostly above about 13% (no sharp cut-off); inactive = mostly below about 14%.

test: Cycloheximide Counterscreen for Small Molecule Inhibitors of Shiga Toxin; settings: cell reporter, cycloheximide protein synthesis inhibition counterscreen; stronger effect = higher value; note: read at 38.3 µM for the half of the compounds with a filed dose; 0% is about no effect

Compound | max response
O=S(=O)(Cc1cc(Cl)nc(-c2cccnc2)n1)c1ccccc1 | -0.203%
COc1ccc(N=Nc2c(-c3ccc(OC)cc3)[nH]oc2=O)cc1 | -1.85%
O=C(NC1Cc2ccccc2C1)c1cc(COc2cccc(C(F)(F)F)c2)on1 | -3.57%
COC(=O)c1sccc1NC(=O)c1ccc(Cl)cc1 | -0.926%
CSc1nnc(NC(=O)c2nc(S(=O)(=O)Cc3ccc(C)cc3)ncc2Cl)s1 | 63.3% (active)
CCNC(=S)N(CCN(CC)CC)Cc1cc2cc3c(cc2[nH]c1=O)OCO3 | -2.69%
COc1ccc(-c2nnc(SC(=O)N3c4ccccc4Sc4ccccc43)o2)cc1 | 9.5%
O=C1NC(c2ccccc2)Oc2ccccc21 (stereo not given) | -1.34%
Nc1ncc(-c2cc3ccccc3oc2=O)s1 | 43.5% (active)
CC(C(=O)NC1CCS(=O)(=O)C1)N1C(=O)/C(=C/c2ccc(Cl)cc2)SC1=S (stereo not given) | 16.6%
CCN1CCN(C(=O)C2CCCN(S(=O)(=O)c3ccc(OC)c(OC)c3)C2)CC1 (stereo not given) | -4.36%
CC1CCCN(C(=O)c2ccc3c(c2)C(=O)N(CCC2=CCCCC2)C3=O)C1 (stereo not given) | 2.05%
Fc1cccc(CSc2nnc3ccc(-c4ccncc4)nn23)c1 | 2.07%
O=C(CP(=O)(c1ccccc1)c1ccccc1)N1CCOCC1 | -5.81%
O=C(c1cc(COc2c(F)cccc2F)on1)N1CCSCC1 | 54.8% (active)
COc1ccc(OCC(=O)Nc2ccc(NC(=O)c3ccco3)c(C)c2)cc1 | 6.17%
COC(=O)/C(NC(C)=O)=C(\C)c1ccc(Cl)cc1 | 1.02%
CCN(CC)CCN(C(=O)c1ccc(N2C(=O)CCC2=O)cc1)c1nc2cc3c(cc2s1)OCO3 | 14.3%
CN1CCC(=O)N([C@H](CO)Cc2ccccc2)CC1 | 1.38%
Cc1cc(-c2ccc(C)c(S(=O)(=O)NC(C)Cc3ccco3)c2)on1 (stereo not given) | 17.2%

Compound | max response
C=C1/C(=C\C=C2\CCCC3(C)C2CCC3C(C)/C=C/C(O)C2CC2)CC(O)CC1O (stereo not given) | -6.77%
Cc1ccc(C2SCC(=O)N2c2ccccc2)cc1 (stereo not given) | 16.9% (active)
Cc1cc(C(=O)Nc2c(C)nn(Cc3ccccc3)c2C)on1 | -4.11%
CCCC(C)c1nnc(NC(=O)C2CC(=O)N(c3ccc(OCC)cc3)C2)s1 (stereo not given) | -2.49%
CC(=O)N1C(=O)C2(Nc3ccccc3N2)c2ccccc21 | -2.2%
CCc1ccc(/C=N/NC(=O)c2nnn(-c3nonc3N)c2CN2CCc3ccccc32)cc1 | 1.36%
CC(=O)NC1=NN(C(C)=O)C(C)(c2ccc(C)cc2)S1 (stereo not given) | -3.23%
Cc1cnc(NC(=O)c2ccccn2)s1 | 26.4% (active)
O=C(NC(Cc1c[nH]c2ccccc12)C(=O)O)/C(=C/c1ccco1)NC(=O)c1ccccc1 (stereo not given) | 7.91%
Fc1ccc(-c2ccc(CNCc3ccccn3)o2)cc1Cl | 11.4%
O=C(CNC(=O)c1ccc(-c2ccccc2)cc1)OCc1ccc(Cl)cc1 | -0.931%
CCOc1c2ccc(C(=O)NCc3ccc(OC(F)(F)F)cc3)cc2nn1C | -3.46%
CCOC(=O)N1CCC(NC(=O)CCc2ccccc2)CC1 | 1.36%
O=C(NCc1ccccc1)c1onc(CSc2nc3ccccc3[nH]2)c1C(=O)NCc1ccccc1 | -0.0609%
COc1ccc(Cc2nc3ccc(C(=O)NCC4CCOCC4)cc3o2)cc1OC | 23.6% (active)
CCOC(=O)N1CCN(C(=O)c2cn(C)c3ccc(S(=O)(=O)N(CC)CC)cc3c2=O)CC1 | -2.19%
COc1ccccc1C(=O)CSc1cccc[n+]1[O-] | 9.7%
O=C(CCC(=O)N/N=C/c1ccc(Br)o1)N/N=C/c1ccc(Br)o1 | -1.8%
N#Cc1ccc(OCc2nnc(-c3ccc([N+](=O)[O-])cc3)o2)cc1 | -2.49%
CCS(=O)(=O)N1CCC(N2CCN(c3ccccc3)CC2)CC1 | -2.51%

Compound | max response
O=S(=O)(Nc1ccc2cn[nH]c2c1)c1ccccc1 | 5.04%
C=CCn1c(SCC(=O)NC)nnc1C12CC3CC(CC(C3)C1)C2 | -1.24%
CCSc1nnc(SCC(=O)NNC(=O)c2ccccc2F)s1 | 6.26%
Cc1cccc(NC(=O)/C(=C\c2ccco2)NC(=O)c2ccccc2)c1 | 11.3%
COc1ccc2c3c(c(=O)oc2c1)C1O[C@](CCCCN2C(=O)c4ccccc4C2=O)(Cc2c1ccc1ccccc21)O3 | -1.56%
CC1CCCCC1NC(=O)C1CCCN1S(=O)(=O)c1cccc2nsnc12 (stereo not given) | 3.55%
CCOC(=O)C1=C(C)OC(N)=C(C#N)C1c1cncc(-c2ccc(F)cc2)c1 (stereo not given) | -4.52%
Cc1cc(=O)n2nc(N3CCC(C(=O)Nc4c(F)c(F)c(F)c(F)c4F)CC3)sc2n1 | 4.09%
COc1cc(S(=O)(=O)N2CCN=C2c2ccccc2)ccc1Cl | 3.04%
COCCOC(=O)c1[nH]c2c(c1C)C(=O)CC(c1ccc(OC)cc1)C2 (stereo not given) | 7.29%
Cc1ccc(N=Cc2c(O)n(-c3nccs3)c(=O)c3ccccc23)c(C)c1 | 0.787%
O=C(Nc1cccnc1)c1noc2c1CCCCC2 | 32.5% (active)
COc1ccc(CN2C3CCCC2CC(NC(=O)c2cccc(F)c2)C3)cc1 (stereo not given) | -1.01%
Cn1nccc1/C=N\NC(=O)c1ccc(Cl)cc1 | 14.7% (active)
O=C(NCCCN1CCOCC1)c1cc(-c2ccccc2F)no1 | 28% (active)
CC(Sc1nnnn1C1CCCCC1)C(=O)O (stereo not given) | 5.78%
COCCn1c(SCC(=O)c2[nH]c(C)c(C(C)=O)c2C)nc2ccccc2c1=O | -3.66%
COc1ccc(/C=C/C(=O)c2ccc(OC)cc2O)cc1 | 41.2% (active)
COc1ccc(N2CCN(C(=S)Nc3ccc(S(N)(=O)=O)cc3)CC2)cc1 | -1.06%
Cc1ccc(-c2noc(CSc3nnnn3-c3ccccc3)n2)cc1 | 17.8% (active)
